Source: PubChem BioAssay AID1159580 (chemical genetic matrix, 2015)
“And” between values parts separate entries of the source, which are not always exact repeats. Equal entries are not always repeated. About 2,000 (36%) of roughly 5,500 compounds were called active. Not shown: some 18% with an inconclusive outcome. Cut-off read from the data, not from the text of the source: active = normalized growth mostly below about 0.91 (no sharp cut-off); inconclusive = no clear call, values can overlap the other calls; inactive = mostly above about 0.92. This is one part of the list.

Assay: chemical genetic growth profiling, strain panel (AID 1159580);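 note: tested at 20 µM; growth read once vehicle control cultures reached saturation at 30 °C; 1 = growth at the plate median or of vehicle wells; lower values mean less growth of the strain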
Settings: S. cerevisiae deletion strains, growth OD

Measured: normalized growth

CC(=O)[C@H]1CCC2C3CC=C4C[C@@H](O)CC[C@]4(C)C3CC[C@@]21C (stereo partly specified)
active: locus YAL026C, strain drs2, stronger effect = lower value 0.788 | locus YCL069W, strain vba3, stronger effect = lower value 0.897 | locus YDR137W, strain rgp1, stronger effect = lower value 0.518 | locus YDR195W, strain ref2 1.28 [resistant] | locus YDR392W, strain spt3, stronger effect = lower value 0.335 | locus YER155C, strain BEM2 (second series), stronger effect = lower value 0.774 | locus YGL253W, strain hxk2, stronger effect = lower value 0.9 | locus YGR252W, strain gcn5, stronger effect = lower value 0.65 | locus YHR142W, strain chs7, stronger effect = lower value 0.862 | locus YJL166W, strain qcr8, stronger effect = lower value 0.895
inactive: locus YAL013W, strain DEP1, stronger effect = lower value 0.999 | locus YAL021C, strain ccr4, stronger effect = lower value 0.958 | locus YAL030W, strain snc1, stronger effect = lower value 0.956 | locus YBL061C, strain skt5, stronger effect = lower value 0.981 | locus YBR009C, strain hhf1, stronger effect = lower value 0.929 | locus YBR021W, strain FUR4, stronger effect = lower value 0.962 | locus YBR023C, strain chs3, stronger effect = lower value 0.969 | locus YBR171W, strain sec66, stronger effect = lower value 0.996 | locus YBR229C, strain ROT2, stronger effect = lower value 1.01 | locus YBR231C, strain swc5, stronger effect = lower value 0.955 | locus YBR279W, strain paf1, stronger effect = lower value 0.981 | locus YCL011C, strain gbp2, stronger effect = lower value 0.947 | locus YCL016C, strain dcc1, stronger effect = lower value 0.95 | locus YCL029C, strain bik1, stronger effect = lower value 0.966 | locus YCR088W, strain abp1, stronger effect = lower value 1.02 | locus YDL005C, strain med2, stronger effect = lower value 1 | locus YDL035C, strain GPR1, stronger effect = lower value 0.863 | locus YDL040C, strain nat1, stronger effect = lower value 1.01 | locus YDL074C, strain BRE1, stronger effect = lower value 0.836 | locus YDL101C, strain DUN1, stronger effect = lower value 0.985 | locus YDL134C, strain PPH21, stronger effect = lower value 0.957 | locus YDL185W, strain tfp1, stronger effect = lower value 1.02 | locus YDL192W, strain arf1, stronger effect = lower value 1.02 | locus YDR001C, strain nth1, stronger effect = lower value 1.02 | locus YDR069C, strain doa4, stronger effect = lower value 0.965 | locus YDR101C, strain arx1, stronger effect = lower value 1.01 | locus YDR150W, strain NUM1, stronger effect = lower value 1.01 | locus YDR159W, strain sac3, stronger effect = lower value 0.927 | locus YDR162C, strain NBP2, stronger effect = lower value 0.958 | locus YDR297W, strain sur2, stronger effect = lower value 0.973 | locus YDR318W, strain mcm21, stronger effect = lower value 0.94 | locus YDR334W, strain swr1, stronger effect = lower value 1.03 | locus YDR335W, strain msn5, stronger effect = lower value 0.958 | locus YDR388W, stronger effect = lower value 0.981 | locus YDR502C, strain sam2, stronger effect = lower value 0.943 | locus YEL003W, strain gim4, stronger effect = lower value 0.938 | locus YEL037C, strain rad23, stronger effect = lower value 0.976 | locus YEL061C, strain CIN8 (second series), stronger effect = lower value 1.01 | locus YEL061C, strain CIN8, stronger effect = lower value 1.01 | locus YER015W, strain faa2, stronger effect = lower value 0.939 | locus YER016W, strain bim1, stronger effect = lower value 0.996 | locus YER110C, stronger effect = lower value 1.03 | locus YER111C, strain swi4, stronger effect = lower value 1.01 | locus YER155C, strain BEM2, stronger effect = lower value 1.01 | locus YER167W, strain BCK2, stronger effect = lower value 0.926 | locus YFR010W, strain ubp6, stronger effect = lower value 1.05 | locus YGL078C, strain dbp3, stronger effect = lower value 1.02 | locus YGL086W, strain mad1, stronger effect = lower value 0.944 | locus YGL167C, strain pmr1, stronger effect = lower value 0.996 | locus YGL173C, strain kem1, stronger effect = lower value 0.923 | locus YGL227W, strain vid30, stronger effect = lower value 1.01 | locus YGL240W, strain doc1, stronger effect = lower value 0.982 | locus YGL248W, strain PDE1, stronger effect = lower value 0.962 | locus YGR078C, strain PAC10, stronger effect = lower value 0.879 | locus YGR135W, strain pre9, stronger effect = lower value 0.904 | locus YGR229C, strain SMI1, stronger effect = lower value 0.958 | locus YHR013C, strain ard1, stronger effect = lower value 0.948 | locus YHR027C, strain rpn1, stronger effect = lower value 0.961 | locus YHR030C, strain SLT2, stronger effect = lower value 0.95 and 0.954 | locus YHR079C, strain IRE1 (second series), stronger effect = lower value 0.998 | locus YHR079C, strain IRE1, stronger effect = lower value 0.988 | locus YHR094C, strain hxt1, stronger effect = lower value 1.03 | locus YHR129C, strain ARP1, stronger effect = lower value 1.01 | locus YHR200W, strain rpn10, stronger effect = lower value 0.965 | locus YIL066C, strain RNR3, stronger effect = lower value 0.865 | locus YIL073C, strain SPO22, stronger effect = lower value 0.807 | locus YIL125W, strain kgd1, stronger effect = lower value 1.03 | locus YIR030C, strain dcg1, stronger effect = lower value 1.04 | locus YJL092W, strain hpr5, stronger effect = lower value 0.97 | locus YJL095W, strain BCK1 (second series), stronger effect = lower value 0.935 | locus YJL115W, strain asf1, stronger effect = lower value 0.994 | locus YJL129C, strain trk1, stronger effect = lower value 0.935 | locus YJL134W, strain LCB3, stronger effect = lower value 1.01 | locus YJL154C, strain vps35, stronger effect = lower value 1.01 | locus YJL164C, strain tpk1, stronger effect = lower value 0.923 | locus YJL168C, strain set2, stronger effect = lower value 1.03 | locus YJL187C, strain SWE1 (second series), stronger effect = lower value 0.945 | locus YJR043C, strain POL32, stronger effect = lower value 0.991 | locus YJR066W, strain TOR1, stronger effect = lower value 0.866 | locus YJR075W, strain HOC1, stronger effect = lower value 0.933
0.754 (active) and 0.958 (inactive): locus YJL095W, strain BCK1, stronger effect = lower value
